PubChem BioAssay (NCATS)
Inconclusive results are not listed. A call without a number means that no potency is given here. The source made the active and inactive calls. Calls follow the shape of the dose curve; as a rule, active = well fitted inhibition curve with a large enough effect; inconclusive = small, poorly fitted or top-dose-only effect; inactive = flat fitted curve, though single readings scatter. Where a SMILES comes first, the peptide text is derived from it. [ ]: non-standard residue; d: D form. Ala(indol-2-yl) = N[C@@H](Cc1cc2ccccc2[nH]1)C(=O)O; Aib = CC(C)(N)C(=O)O

What follows are compounds tested against Calcium and integrin-binding protein 1 (Homo sapiens) (UniProt Q99828) (assay: Primary qHTS for Identification of Calcium Integrin Binding Protein 1 (CIB1) Competitor (AID 1508620;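 also: GST tagged CIB1 binding a fluorescein labelled alphaIIb integrin peptide tracer; top concentration of the series differs between compounds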)). Settings: CIB1-GST / FITC-alphaIIb peptide fluorescence polarization; series mostly up to 114 µM.
Sequence of Calcium and integrin-binding protein 1 (Homo sapiens) (Q99828 whole entry, looked up): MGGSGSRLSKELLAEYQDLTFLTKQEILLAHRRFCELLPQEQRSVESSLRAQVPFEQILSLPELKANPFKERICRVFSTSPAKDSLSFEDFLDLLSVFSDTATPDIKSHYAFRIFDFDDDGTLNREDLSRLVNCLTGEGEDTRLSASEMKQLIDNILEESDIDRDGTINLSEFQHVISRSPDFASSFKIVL
Source text: Assay Provider: Ulhas P. Naik, PhD Sidney Kimmel Medical College Thomas Jefferson University, Philadelphia, PA Primary function of platelets is to maintain hemostasis. At the site of vascular injury, platelets adhere to adhesive proteins such as collagen and von Willebrand factor. Adherent platelets are activated and generate soluble platelet agonists such as thrombin, ADP and thromboxane A2. Following exposure of circulating platelets to these agonists, results in platelet shape change, granule secretion and activation of platelet integrin alphaIIb-beta3. Ligand binding to activated integrin alphaIIb-beta3 triggers outside-in signaling, leading to platelet aggregation, stabilization of platelet plug, and clot retraction. Upon atherosclerotic plaque rupture also causes platelet plug formation, which underlies a number of cardiovascular diseases such as myocardial infraction and stroke. A number of anti-platelet drugs such as aspirin, clopidogrel, prasugrel, vorapaxar, and eptifibatide are currently available to prevent the thrombotic complications. However, these anti-platelet agents have several limitations including inherent variability in individual responses, developing resistance, and serious bleeding side effects. For these reasons they are not suitable for long-term protection. Based on the experiences with current anti-platelet drugs, it appears that the most useful therapeutic approach is to intersect the secondary responses such as integrin outside-in signaling or recruitment of platelets by TxA2 and secreted ADP. Compounds, which can largely preserve the primary hemostatic function of platelets but inhibit secondary response will be most desired therapeutic agents for treatment of cardiovascular disease. CIB1 is a calcium integrin binding protein, which specifically interact with the alphaIIb subunit of integrin alphaIIb-beta3. Binding of CIB1 to alphaIIb regulates the outside-in signaling in platelets, which is needed for thrombus stabilization and thrombus growth. […] Therefore, we propose that discovery of a small molecule that can prevent the association of CIB1 and alphaIIb-beta3 will be a potential anti-platelet agent that can block the thrombus formation without undue effect on hemostasis. Reference: [1] Naik MU, Nigam A, Manrai P, et al. CIB1 deficiency results in impaired thrombosis: the potential role of CIB1 in outside-in signaling through integrin alpha IIb beta 3. J Thromb Haemost.
PROTOCOL TABLES SEQUENCE No. (1, 2, 3, etc.); […] (e.g., Cells, Incubation, Reagent, etc.); VALUE and DESCRIPTION. 1; Reagent; 3 uL; Protein or buffer (4/3x) 2; Compound; 46 nL; Control inhibitor / compound library 3; Time; 15 min; Room temperature incubation 4; Reagent; 1 uL; Fluorescent labeled peptide (4x) 5; Time; 1000 rpm; Centrifuge 6; Time; 15 min; Room temperature incubation 7; Detection; Ex 480/ Em 540; ViewLux Fluorescence Read NOTES (numbers refer to sequence above) 1; Protein Mixture: C1B1-GST (final concentrations of 1 uM). […] 3; Room temperature incubation. 4; Fluorescent Labeled Peptide: FITC-aIIb (final concentration of 100 nM). Sequence of alphaIIb peptide: Acetyl-[…]-FITC (purity is 95.83%). 5; Centrifuge 1000 rpm (164 g) for 15 seconds. 6; Room temperature incubation. 7; ViewLux Fluorescent Polization Read: excitation = 480(20) / emission = 540(25) S and P; FITC Dichroic mirror.

| Compound | Potency |
| --- | --- |
| CN(C(=O)CN1C(=O)COc2cc(Cl)c(Cl)cc21)[C@@H](CN1CCCC1)c1ccc(-c2cccc(C(N)=O)c2)cc1 | inactive |
| C#C[C@]1(O)CC[C@H]2[C@@H]3CC[C@H]4Cc5nc6nc7ccccc7n6cc5C[C@]4(C)[C@H]3CC[C@@]21C | inactive |
| CCC1CN2CCC3(C(=O)Nc4cccc(O)c43)C2CC1/C(=C/OC)C(=O)OC (stereo not given) | inactive |
| Cc1c(Cl)c(OCC(=O)N2CCN(C)CC2)nc2sc(C(=O)NC3CC3)c(N)c12 | inactive |
| COc1cc2c(c(OC)c1OC)-c1ccc(SC)c(=O)cc1[C@@H](NC(C)=O)CC2 | inactive |
| CC(C)[C@H](NC(=O)c1nn(Cc2ccc(F)cc2)c2ccccc12)C(N)=O | inactive |
| c1cncc(OC[C@@H]2CCN2)c1 | inactive |
| O=C1CN=C(c2ccccc2Cl)c2cc(Br)ccc2N1 | inactive |
| C[C@@H]1C[C@@H](O)[C@]2(O)O[C@@H]3C[C@@]4(C=O)C(CC[C@@H]5C4CC[C@]4(C)[C@@](O)(C6=CC(=O)OC6)CC[C@]54O)C[C@H]3OC2O1 (stereo not given in full) | inactive |
| CCOC(=O)C1(CCc2ccccc2)CCN(Cc2ccc(NC(C)=O)cc2)CC1 | inactive |
| COC(=O)C1=COC(C)C2CN3CCC4(C(=O)Nc5ccccc54)C3CC12 (stereo not given) | inactive |
| CN1Cc2c(ccc3c2OCO3)[C@@H]2[C@H]1c1cc3c(cc1C[C@@H]2O)OCO3 | inactive |
| COC1C(O)C(C)OC(OC2C(CO)O[C@@H](O[C@@H]3CC4CCC5C(CC[C@]6(C)[C@@H](C7=CC(=O)OC7)CC[C@]56O)[C@@]4(C)[C@H](OC(C)=O)C3)C(O)C2O)C1O (stereo not given in full) | inactive |
| Cc1ncc(OC[C@@]2(c3cccc(F)c3)C[C@H]2C(=O)Nc2ccc(F)cn2)c(C)n1 | inactive |
| CCOC(=O)Nc1ccc(NCc2c(C)cc(C)cc2C)cc1N | inactive |
| CC(O)(c1ccccc1)C(Cc1ccc(Cl)cc1)n1cncn1 (stereo not given) | inactive |
| CC(=O)OC[C@]12C[C@H](O)C(C)=C[C@H]1O[C@@H]1[C@H](O)[C@@H](OC(C)=O)[C@@]2(C)[C@]12CO2 | inactive |
| FC(F)(F)c1ccc(N2CCNCC2)nc1Cl | inactive |
| CC(=O)NCCCOc1ccc(C(=O)N2CCC(N3C(=O)CCc4ccccc43)CC2)cc1 | inactive |
| CS[C@]1(CO)C(=O)N2[C@H]3C(=CC=C[C@@H]3O)C[C@@]2(SC)C(=O)N1C | inactive |

| Compound | Potency |
| --- | --- |
| C[C@]12CC[C@H](O)C[C@H]1CC[C@@H]1[C@@H]2[C@H](O)C[C@]2(C)[C@@H](c3ccc(=O)oc3)CC[C@]12O | inactive |
| CCCCCn1cc(C(=O)Cc2ccccc2OC)c2ccccc21 | inactive |
| CCCCOC(=O)c1ccnc2cc(C(OCCN3CCCCC3)c3ccccc3Cl)sc12 (stereo not given) | inactive |
| CC[C@@]1(O)C(=O)OCc2c1cc1n(c2=O)Cc2cc3c(OC)cccc3nc2-1 | inactive |
| CN1C(=O)C(Cc2ccc3ccccc3c2)N=C(c2ccc(O)cc2)c2cc(Cl)ccc21 (stereo not given) | inactive |
| C=C1[C@@H](C)C2[C@H](Cc3ccccc3)NC(=O)[C@@]23C(/C=C/C[C@H](C)C[C@@](C)(O)/C=C/[C@@H]3OC(C)=O)[C@@H]1O (stereo not given in full) | inactive |
| CC1=C[C@H]2O[C@@H]3[C@H](O)[C@@H](O)[C@](C)([C@@]2(CO)C[C@@H]1O)[C@]31CO1 | inactive |
| COC(=O)C12C(=O)C(C)(O)C(=O)C1(C)C(C)=CC1C3(C=O)CCC(OC(C)=O)C(C)(C)C3CCC12C (stereo not given) | inactive |
| C=C1[C@@]23C(=O)O[C@H](C)[C@]24O[C@@]2(C(=C)[C@]5(C=CC(=O)OC5(C)C)CC[C@]32C)[C@H](O)[C@@]1(C)OC4=O | inactive |
| CCOC(=O)c1ccc(-c2ccc(OC(=O)N(C)Cc3cccc(-c4ccncc4)c3)cc2)cc1 | inactive |
| COc1ccc(C23CCC(=O)C=C2N(C)CC3)cc1OC (stereo not given) | inactive |
| Cc1cccc(NC(=O)N[C@H]2CN(C)c3ccccc3C(c3ccccc3)=N2)c1 | inactive |
| CC(C)(NC(=O)[C@@H](N)Cc1ccc(O)cc1)C(=O)N[C@@H](Cc1cc2ccccc2[nH]1)C(=O)N[C@@H](Cc1ccccc1)C(=O)O (H-Y[Aib][Ala(indol-2-yl)]F-OH) | inactive |
| COc1ccc2c(c1)c(CCN(C)C)cn2S(=O)(=O)c1ccccc1 | inactive |
| CN1CCN(c2nc3ccccc3nc2Cl)CC1 | inactive |
| CN(C(=O)C(c1ccccc1)c1ccccc1)[C@H](CN1CC[C@H](O)C1)c1ccccc1 | inactive |
| C/C=C(/C)C1C=CC2CC(C)CC(C)C2C1/C(O)=C1\C(=O)NC(CC(C)(O)C(=O)O)C1=O (stereo not given) | inactive |
| Cc1cccc(NC(=O)c2ccc(C(F)(F)F)cc2C(=O)O)n1 | inactive |
| C/C=C1/CN2CC[C@]34C(=Nc5ccccc53)[C@@H]2C[C@@H]1[C@H]4C(=O)OC | inactive |
| CN1CCc2cc3c(cc2C1C1OC(=O)c2c1ccc1c2OCO1)OCO3 (stereo not given) | inactive |
